From PubChem BioAssay AID488847 (NMMLSC, 2010)
The whole screen tested about 330,000 compounds, of which about 1,900 (0.58%) were called active. This excerpt belongs to a sample that is enriched for actives. Unmarked numbers belong to inactive results.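 The calls were made as follows: active = inhibition of aptamer binding above 40%, roughly 3 SD of noise, on plates passing a quality check; inactive = the rest.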

Biological target: Beta-adrenergic receptor kinase 1 (Homo sapiens) (UniProt P25098)
Experiment: compounds blocking aptamer binding on GRK2 – biochemical, human GRK2, bead flow cytometry, HTS, primary screen (AID 488847);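 also: median bead fluorescence of bound FAM aptamer so fluorescent compounds give negative values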
Conditions: FAM-aptamer displacement from GRK2, at 10 µM, stronger effect = higher value

Sequence of Beta-adrenergic receptor kinase 1 (Homo sapiens) (P25098 whole entry, looked up): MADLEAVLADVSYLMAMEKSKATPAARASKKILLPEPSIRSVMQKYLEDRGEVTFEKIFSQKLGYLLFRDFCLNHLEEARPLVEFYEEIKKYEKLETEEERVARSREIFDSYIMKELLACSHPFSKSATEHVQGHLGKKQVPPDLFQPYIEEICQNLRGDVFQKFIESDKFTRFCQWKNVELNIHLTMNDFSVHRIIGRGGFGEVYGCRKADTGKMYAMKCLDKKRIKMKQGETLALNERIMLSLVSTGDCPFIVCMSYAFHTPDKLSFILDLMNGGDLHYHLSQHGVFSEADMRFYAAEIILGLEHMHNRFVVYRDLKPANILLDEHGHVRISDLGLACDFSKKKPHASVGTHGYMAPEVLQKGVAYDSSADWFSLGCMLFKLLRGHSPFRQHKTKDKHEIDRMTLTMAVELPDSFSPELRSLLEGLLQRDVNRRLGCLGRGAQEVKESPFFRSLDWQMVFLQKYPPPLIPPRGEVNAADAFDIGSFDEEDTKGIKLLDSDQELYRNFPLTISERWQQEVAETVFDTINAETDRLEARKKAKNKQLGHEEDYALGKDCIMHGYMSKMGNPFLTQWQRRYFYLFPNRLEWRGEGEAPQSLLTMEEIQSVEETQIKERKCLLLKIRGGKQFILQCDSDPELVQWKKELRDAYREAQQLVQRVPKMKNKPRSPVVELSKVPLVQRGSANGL

In order of falling inhibition of aptamer binding:
1. CCOC(=O)c1ccc(NC(=O)c2c(NCc3ccccc3)[nH]c(=O)[nH]c2=O)cc1  5%
2. CCOC(=O)N1CCC(NC(=O)C(C)n2c3ccccc3c3cnn(C)c(=O)c32)CC1 (stereo not drawn)  4%
3. O=C(c1cccc(S(=O)(=O)N2CCCC2)c1)N(Cc1ccco1)C1CCS(=O)(=O)C1 (stereo not drawn)  4%
4. O=[N+]([O-])c1cccc2ncccc12  4%
5. Cc1cc2cc(CNC(=O)c3ccc(S(=O)(=O)N4CCOCC4)cc3)ccc2[nH]1  3%
6. CCOC(=O)N1CCN(C(=O)c2ccc(CN(c3ccc(C)c(C)c3)S(C)(=O)=O)cc2)CC1  3%
7. COc1ccc(S(=O)(=O)N2CN(CCc3ccc(OC)c(OC)c3)c3nc4ccccc4nc32)cc1  3%
8. O=C(NNC(=S)NC1CC2CCC1C2)c1ccc(Cl)cc1 (stereo not drawn)  2%
9. COCCN(C(=O)c1ccccc1F)c1c(N)n(Cc2ccccc2)c(=O)[nH]c1=O  2%
10. CC(C)CN(C(=O)c1ccc2c(c1)OCO2)C1CCS(=O)(=O)C1 (stereo not drawn)  2%
11. CO/N=C(/CS(=O)(=O)c1ccc(Br)cc1)c1ccc(OC)cc1  2%
12. Cc1ccc(-c2cc(=O)[nH]c(NCc3ccccc3)n2)cc1  2%
13. Cc1cccc2nc(CNc3ccc(F)cc3)cn12  2%
14. O=C(CN1CCN(S(=O)(=O)c2ccc(Cl)s2)CC1)NCc1ccc(Cl)cc1  2%
15. COc1ccc(C2=NN(C(=O)CSc3nc(=O)n4ccc(C)cc4n3)C(c3ccc(C)cc3)C2)cc1 (stereo not drawn)  2%
16. C/C=C\C=C\C(=O)N1CC2(CC(c3cccc(NC(=O)/C(C)=C\C)c3)=NO2)C[C@H]1C(N)=O (stereo partly drawn)  1%
17. C/C=C(/C)C(=O)Nc1cccc(C2=NOC3(C2)C[C@@H](C(N)=O)N(C(=O)C2(C)CC2)C3)c1 (stereo partly drawn)  1%
18. COc1ccc(CCNC(=O)c2ccc(CS(=O)(=O)c3ccc(Br)cc3)o2)cc1OC  1%
19. CCC(C)(C(=O)Nc1ccccc1C)N(C(=O)CNC(C)=O)c1ccc(C)cc1 (stereo not drawn)  1%
20. Cc1ccc(OCCNC(=O)CCNS(=O)(=O)c2ccc(Br)cc2)cc1  1%
21. C=CCOc1ccc(/C=C/C(=O)OC(C)C(=O)Nc2ccc(NC(C)=O)cc2)cc1 (stereo not drawn)  1%
22. CN(C(=O)c1cccc([N+](=O)[O-])c1)c1ccccc1C(=O)NCc1ccccc1  1%
23. O=C(c1ccccc1)c1ccc(C(=O)N2CCN(c3ccccc3)CC2)cc1  1%
24. COc1ccc(NC(=O)Cn2ncn3c(cc4ccccc43)c2=O)c(OC)c1OC  1%
25. O=C(c1ccc(F)cc1)N1CCCC(C(=O)N2CCCCC2)C1 (stereo not drawn)  1%
26. Cc1noc(C)c1COc1ccccc1C(=O)N(C)CC(=O)Nc1cccc(F)c1  1%
27. CN1C(=O)CC(N2CCN(c3ccccn3)CC2)C1=O (stereo not drawn)  1%
28. CN(C(=O)CC(NC(=O)c1ccccc1)(c1ccccc1)c1ccccc1)c1ccccc1  1%
29. CCOc1ccc(-n2c(SCC(=O)OC)nc3sc4c(c3c2=O)CCN(C)C4)cc1  1%
30. CCOc1ccc(S(=O)(=O)Nc2cccc(C(=O)NCC3(N4CCCCC4)CCCCC3)c2)cc1  0%
31. CS(=O)(=O)c1ccc(-c2nnn(CC(=O)Nc3ccc4c(c3)OCCO4)n2)cc1  0%
32. S=C(NNC(=S)NC1CC2CCC1C2)NC1CC2C=CC1C2 (stereo not drawn)  0%
33. CC1c2nc3ccccc3n2C(CC(=O)NCCCN2CCOCC2)C(=O)N1Cc1ccccc1 (stereo not drawn)  0%
34. COCCn1c(N)c(N(Cc2ccccc2)C(=O)C2CCCCC2)c(=O)[nH]c1=O  0%
35. Cc1ccc2c(c1)C1CN(C)CCC1N2S(=O)(=O)c1ccc(Oc2ccc([N+](=O)[O-])cc2)cc1 (stereo not drawn)  0%
36. CCC1Oc2ccccc2N(CC(=O)NCCCN2CCN(CC)CC2)C1=O (stereo not drawn)  0%
37. COc1ccccc1CNC(=O)c1ccc(CS(=O)(=O)c2ccccc2)o1  0%
38. CCn1nc(NC(=O)c2ccco2)c2cc3ccc(C)cc3nc21  0%
39. CCc1cccc(CC)c1NC(=S)NCc1ccc2[nH]c(C)cc2c1  0%
40. CN(CC(=O)N1CCN(c2ccccc2)CC1)S(=O)(=O)c1cccs1  0%
41. COCc1ccc(CN2CCC(Oc3ccc(C(=O)NCc4ccccn4)cc3)CC2)o1  0%
42. O=C(N[C@H]1C/C=C\C(c2ccc(F)cc2)N(Cc2ccccc2)C(=O)C1)OCC1c2ccccc2-c2ccccc21 (stereo partly drawn)  0%
43. CCC1(C(=O)c2ccccc2)C(c2cccc([N+](=O)[O-])c2)C1(C(=O)OC)C(=O)OC (stereo not drawn)  0%
44. Cc1ccc(NC(=O)COc2ccc(/C=C3/NC(=O)NC3=O)cc2)cc1  0%
45. CC(C)c1ccc(/C=C2\NC(=O)NC2=O)cc1  0%
46. CC(NCc1cccs1)C(=O)Nc1cc(Cl)cc(Cl)c1 (stereo not drawn)  0%
47. COc1cc(NS(=O)(=O)c2ccc3ccccc3c2)c2ncccc2c1  0%
48. OC(COc1ccc(Br)cc1)CN1CCCC1 (stereo not drawn)  0%
49. CC1CCN(CC(O)COc2ccc(C(=O)c3ccccc3)cc2)CC1 (stereo not drawn)  0%
50. COc1ccc2oc(C(=O)N(CC(C)C)C3CCS(=O)(=O)C3)c(C)c2c1 (stereo not drawn)  0%
51. COc1cc(C(=O)N(Cc2ccc(N(C)C)cc2)C2CCS(=O)(=O)C2)cc(OC)c1OC (stereo not drawn)  0%
52. CCOC(=O)CN(C(=O)CN1CCOCC1)c1ccc(Br)cc1  0%
53. CC(=O)N1CCc2cc(Br)cc(S(=O)(=O)CCC(=O)Nc3c(C)n(C)n(-c4ccccc4)c3=O)c21  0%
54. Cc1c(NC(=O)C(C)Oc2cccc(Cl)c2)c(=O)n(-c2ccccc2)n1C (stereo not drawn)  0%
55. COc1ccccc1NC(=O)C1CCN(C(=O)c2ccc(C(C)(C)C)cc2)CC1  0%
56. CC(=O)c1ccc(N2CCN(C(=O)CCc3ccccc3)CC2)cc1  0%
57. Cn1c(=O)[nH]c(=O)c2c1nc(N1CCN(CCO)CC1)n2CCSc1nc2ccccc2s1  0%
58. CN1CCN(c2nc3c(c(=O)[nH]c(=O)n3C)n2Cc2cccc3ccccc23)CC1  0%
59. Cc1ccc(NN=Nc2nc3c([nH]2)c(=O)n(C)c(=O)n3C)cc1  0%
60. O=C1CCCC2=C1C(c1cccs1)CC(=O)N2c1ccc(F)cc1 (stereo not drawn)  0%
61. CCOC(=O)c1cc2c(n(-c3ccc(C)cc3)c1=O)CCCC2=O  0%
62. CC(C)(C)OC(=O)N/N=C/c1ccc(C(=O)O)cc1  0%
63. COC(=O)N/N=C/c1ccc(-c2ccc(Cl)c(Cl)c2)o1  0%
64. CCNS(=O)(=O)c1ccc(CCC(=O)N2CCN(c3cc(Cl)ccc3C)CC2)cc1  0%
65. O=C1c2ccccc2C2=Nc3ccccc3SC(c3ccccc3F)C12 (stereo not drawn)  0%
66. COc1cc(C)ccc1OCC(=O)OCC(=O)c1ccc[nH]1  0%
67. CC1(c2cccc([N+](=O)[O-])c2)CC(C)(C)N(C(=O)c2ccccc2)c2ccccc21 (stereo not drawn)  0%
68. CC1(c2ccccc2)CC(C)(C)N(C(=O)c2cc([N+](=O)[O-])cc([N+](=O)[O-])c2)c2ccccc21 (stereo not drawn)  0%
69. CC(Sc1nnc(-c2ccccc2F)n1C1CC1)C(N)=O (stereo not drawn)  0%
70. Cc1ccc(C(=O)COC(=O)CCCC(=O)NC2CCCCC2)cc1[N+](=O)[O-]  0%
71. CCOc1ccc(-n2c(SCC(=O)Nc3ccc(OC)cc3)nc3sc4c(c3c2=O)CCN(C)C4)cc1  0%
72. C[C@@H](O)c1nc2ccccc2n1N  0%
73. CCOC(=O)c1c(C)[nH]c(C)c1S(=O)(=O)NCCCc1ccco1  0%
74. Cc1cccc(Cn2c(N3CCN(c4ccccc4)CC3)nc3c2c(=O)n(C)c(=O)n3C)c1  0%
75. CCCCn1c(SCC(=O)N2CCOCC2)nc2c1c(=O)n(C)c(=O)n2C  0%

`C=C(C)C(=O)Nc1cccc(C2=NOC3(C2)C[C@H](C(N)=O)N(C(=O)C(c2ccccc2)c2ccccc2)C3)c1` (stereo partly drawn) was tested, and the inhibition of aptamer binding was 91% (active).
In the case of `CC1CCN(C(=S)NC2CC3CCC2C3)CC1` (stereo not drawn), the inhibition of aptamer binding is reported as 67% (active).
In the case of `COCCn1c(N)c(NCc2ccccc2)c(=O)[nH]c1=O`, the inhibition of aptamer binding is reported as 47% (active).
`Nc1ccc2nc3c(=O)[nH]c(=S)[nH]c3nc2c1` was tested, and the inhibition of aptamer binding was 70% (active).
`CCOCCCNC(=O)c1ccc(CS(=O)(=O)c2cccc(C(F)(F)F)c2)o1` was tested, and the inhibition of aptamer binding was 48% (active).
`Cc1cc2cc(CNC(=O)c3cccs3)ccc2[nH]1` was tested, and the inhibition of aptamer binding was 44% (active).
For `CC(C)CN(C(=O)c1cccc(S(=O)(=O)N2CCCCC2)c1)C1CCS(=O)(=O)C1` (stereo not drawn), the inhibition of aptamer binding was 92% (active).
`CSc1ccc(/C=C2\NC(=O)NC2=O)cc1` was tested, and the inhibition of aptamer binding was 46% (active).
In the case of `O=[N+]([O-])c1ccccc1S(=O)(=O)Nc1cccc2cccnc12`, the inhibition of aptamer binding is reported as 46% (active).
In the case of `O=C(c1ccc(Cl)cc1)c1ccc(OCC(O)CN2CCCCC2)cc1` (stereo not drawn), the inhibition of aptamer binding is reported as 43% (active).
For `COc1ccccc1C(=O)N(Cc1ccc(C)o1)C1CCS(=O)(=O)C1` (stereo not drawn), the inhibition of aptamer binding was 43% (active).
For `CC(=O)c1ccc(N2CCN(C(=O)c3ccc4nc[nH]c4c3)CC2)cc1`, the inhibition of aptamer binding was 66% (active).
`Cn1c(=O)[nH]c(=O)c2c1nc(N1CCN(C(c3ccccc3)c3ccccc3)CC1)n2CCO` was tested, and the inhibition of aptamer binding was 43% (active).
`CCOC(=O)C1=C(N)N(c2ccc(C)cc2)C2=C(C(=O)CCC2)C1c1cccs1` (stereo not drawn) was tested, and the inhibition of aptamer binding was 45% (active).
For `COC(=O)N/N=C/c1ccc(/C=N/NC(=O)OC)cc1`, the inhibition of aptamer binding was 87% (active).
For `Cc1nnc(SCC(=O)N2c3ccccc3C(C)(c3ccc(Cl)cc3)CC2(C)C)s1` (stereo not drawn), the inhibition of aptamer binding was 72% (active).
`COc1ccccc1NC(=O)CSc1nc2sc3c(c2c(=O)n1-c1ccccc1)CCN(C)C3` was tested, and the inhibition of aptamer binding was 56% (active).
For `Cn1c(=O)c2c(nc(N3CCOCC3)n2CCNC2=NCCC2)n(C)c1=O`, the inhibition of aptamer binding was 83% (active).
